The whole screen tested about 16,000 compounds, of which about 5,700 (36%) were called active. Roughly 24% stayed inconclusive and do not appear here. The list shows a part of the results. A number with no mark means an inactive call. The call rests on the fitted dose curve; in most records, active means well fitted curve in the direction sought with a large enough effect; inconclusive means small, poorly fitted or top-dose-only effect, or effect the other way; inactive means no such curve, though single readings can be large or run the other way.
On the % scale 0 is the no-effect control and ±100 the full control effect.

This experiment deals with Cytochrome P450 1A2 (Homo sapiens) (UniProt P05177). As to the kind of experiment: Cytochrome panel assay with activity outcomes. Particulars: recombinant CYP, pro-luciferin dealkylation, luminescence, p450-cyp1a2; series mostly up to 57.1 µM; activity, negative = inhibition: at the top concentration.
Cytochrome P450 1A2 (Homo sapiens), sequence (P05177 whole entry, looked up): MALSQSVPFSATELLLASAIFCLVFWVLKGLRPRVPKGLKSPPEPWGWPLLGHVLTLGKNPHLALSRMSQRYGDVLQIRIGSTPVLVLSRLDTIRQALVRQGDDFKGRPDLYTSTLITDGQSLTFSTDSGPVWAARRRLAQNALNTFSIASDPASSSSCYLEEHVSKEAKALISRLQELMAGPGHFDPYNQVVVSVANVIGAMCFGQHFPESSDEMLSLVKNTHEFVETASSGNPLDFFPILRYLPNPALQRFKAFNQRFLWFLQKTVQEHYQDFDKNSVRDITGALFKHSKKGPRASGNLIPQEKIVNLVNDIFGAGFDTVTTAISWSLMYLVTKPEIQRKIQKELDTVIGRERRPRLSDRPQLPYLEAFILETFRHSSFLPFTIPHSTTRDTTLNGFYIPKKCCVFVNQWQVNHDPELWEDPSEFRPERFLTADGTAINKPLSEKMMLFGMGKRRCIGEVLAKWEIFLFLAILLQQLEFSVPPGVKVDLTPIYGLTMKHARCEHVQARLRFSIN
For `CO[C@@H]1COC(=O)CCC[C@@H](C)[C@H](OC)COC(=O)CCC[C@H]1C`, the activity, negative = inhibition was 5.33% [at 11.4 µM]. `COc1ccc(C(C(=O)NC2CCCC2)N(C(=O)c2snc(-c3ccc(F)cc3)c2N)c2ccc(F)cc2)cc1` (centres undefined): the “activity, negative = inhibition” value was -15.3%. Same read-out and setting: then `CC(C)N1CCN(c2ccncc2S(=O)(=O)N2CCCCC2)CC1`, with -16.9% [at 2.29 µM]; and `O=C(c1cccc(F)c1)N1CCC2(CCN(Cc3ccccc3)CC2)CC1`, with -8.19%.

As for `CC1CCN(CCOc2cc(Cl)ccc2Cl)CC1`, the AC50 was 8.91 µM (active). Take `COc1ccc(-c2nn(-c3ccccc3)cc2/C=N/NC(=O)c2ccc(Br)o2)cc1`: the “activity, negative = inhibition” value was -27.3%. Same read-out and setting: then `Cc1ccc(CS(=O)(=O)CCC(=O)NCCCOC(C)C)cc1`, with -27.3%; and `Cn1c(=O)[nH]c(=O)c2c1nc(NCCCO)n2CCCc1ccccc1`, with -26.4%.

With `O=C(O)Cn1c(-c2ccccc2)nc2ccccc21`, the “activity, negative = inhibition” value is -14.9%.

For the compound `COc1ccccc1CCn1c(=O)c(-c2cn(C)c3ccccc23)nc2cncnc21`, the AC50 is 1.26 µM (active).

As for `CSc1ccc(S(=O)(=O)Nc2ccc3c4c(cccc24)CC3)cc1`, the AC50 is 25.1 µM (active). On to `CCCS(=O)(=O)N1CCCC(C(=O)NCC2CCCO2)C1` (centres undefined), for which the “activity, negative = inhibition” value was -17.1%. In the case of `CCc1cc(C(c2ccccc2OC)N2CCOCC2)c(NC(=O)c2ccccc2)s1` (centres undefined), the “activity, negative = inhibition” value is -23.9%. Take `CCOc1ccc(CC(C(N)=O)C(N)=O)cc1CN(C)C`: the “activity, negative = inhibition” value is -1.76%.

In the case of `CS/C(N)=N/N=C/c1ccc([N+](=O)[O-])cc1`, the AC50 was 14.1 µM (active). As to `COc1ccc(OC)c2c(=S)c3ccccc3[nH]c12`, the AC50 was 0.0631 µM (active).

In the case of `COc1ccc(N2C(=O)NC3CC2(C)Oc2ccccc23)cc1OC` (centres undefined), the “activity, negative = inhibition” value is -28.6%.

For `Cc1ccc(N2C(=O)c3n[nH]c(C)c3C2c2ccccn2)cc1` (centres undefined), the “activity, negative = inhibition” value was -2.91%. In the case of `CC(C)(C)CC(C)(C)c1cc(O)c(O)c(CN2CCCCC2)c1`, the “activity, negative = inhibition” value was -0.989% [at 11.4 µM]. For `O=C(NCCCN1CCOCC1)c1cc2c(s1)CSC2`, the “activity, negative = inhibition” value was -28.3%. On to `COc1ccc(-c2cc(C(F)(F)F)nc(NC3CCCC3)n2)cc1OC`, for which the AC50 is 2.82 µM (active). In the case of `CNC(=O)c1sc(SC)cc1-c1ccc(Cl)cc1`, the AC50 is 0.355 µM (active). Same read-out and setting: to `COc1ccc(S(=O)(=O)n2ccc(-c3cnc(-c4ccccc4)s3)n2)cc1` belongs 1.12 µM (active). On to `Cc1ccc(C(=O)C(OC(=O)CN2C(=O)c3ccccc3C2=O)c2ccccc2)cc1` (centres undefined), for which the “activity, negative = inhibition” value was 23%. With `CCCC(=O)Nc1ccc(C(=O)Nc2cc(C(F)(F)F)ccc2Cl)cc1`, the “activity, negative = inhibition” value is -21.8%.

On to `Cc1onc(-c2ccccc2Cl)c1C(=O)Nc1nnc(Cc2ccc(Cl)cc2)s1`, for which the “activity, negative = inhibition” value was -24.7%. As for `CCOc1cc(/C=N/NC(=O)CN2CCCCC2)ccc1OCc1ccccc1`, the “activity, negative = inhibition” value is -28.3%. In the case of `CC1=NNC(=O)C1CCC(=O)N/N=C\c1ccccc1[N+](=O)[O-]` (centres undefined), the “activity, negative = inhibition” value is -21.8%. Take `Oc1c(Cl)cc(CN(Cc2cc(Cl)c(O)c(Cl)c2)C2CCCCC2)cc1Cl`: the “activity, negative = inhibition” value was 11.3% [at 2.29 µM]. `O=C(CN(c1ccccc1)S(=O)(=O)c1ccccc1)NCCSCc1ccco1`: the “activity, negative = inhibition” value is -14.5%.

As for `O=C(O)NCc1ccccc1` (tested in a mixture with another compound), the AC50 was 3.16 µM (active). Same read-out and setting: to `COc1ccc2[nH]cc(CCNc3nc(-c4ccc(N(C)C)cc4)nc4ccccc34)c2c1` belongs 1.26 µM (active). For `Cc1ccc(C(=O)N/N=C/c2nc3ccccc3n2C)cc1`, the AC50 is 7.08 µM (active). With `C/C(CCC(=O)OC[C@@H]1O[C@H](C#Cc2ccccc2)C=C[C@@H]1Oc1ccc(C)cc1)=N/O[C@@H](C)CN1CCCc2nc(C)c(C)cc21`, the activity, negative = inhibition is -8.42% [at 11.4 µM]. With `CCCn1cnc2c1c(=O)n(CCCCC(C)=O)c(=O)n2C`, the AC50 was 12.6 µM (active).

In the case of `CCc1nnc(NC(=O)CSc2nc(C3CCCCC3)nc3ccccc23)s1`, the “activity, negative = inhibition” value is -11.1%. Still for that read-out and setting: then `COc1cccc(N2C(=O)C(CC(=O)Nc3ccccc3)N(C3CCCCC3)C2=O)c1` (centres undefined), with -9.5%. Take `COc1ccc2c(c1)c(=O)oc1c(C)c(OCC(=O)N3CCc4ccccc4C3)ccc12`: the AC50 is 2 µM (active).

Consider `CCc1ccc(N(C(=O)c2csnn2)C(C(=O)NC(C)(C)C)c2ccncc2)cc1` (centres undefined), for which the AC50 is 22.4 µM (active). Take `CCn1ccc(C(=O)NC2=C(C#N)CCC2)n1`: the AC50 (usually the midpoint of the concentration-response curve, whichever way the signal moves) was 6.31 µM (active). In the case of `O=[N+]([O-])/C=C\c1cc2ccccc2[nH]1`, the AC50 was 1.26 µM (active). Still for that read-out and setting: then `N#Cc1c(NC(=O)CCN2C(=O)c3ccccc3C2=O)oc(-c2ccccc2)c1-c1ccccc1`, with 2.24 µM (active). Same read-out and setting: then `Cc1ccc(/C=N\Nc2nc3ccc(Cl)cc3[nH]2)o1`, with 2 µM (active); and `COc1ccc(C(=O)NC(=S)NC(C)C)cc1Br`, with 3.16 µM (active).

Consider `COc1ccc2[nH]cc(CCNc3ncncc3-c3ccccc3C(F)(F)F)c2c1`, for which the AC50 is 10 µM (active). On to `CCOC(=O)C(C)(C)[C@H](O)C(C)C`, for which the activity, negative = inhibition was -1.66% [at 11.4 µM]. Regarding `C=C(C)c1cccc(C(C)(C)NC(=O)Nc2cc(C)ccc2OC)c1`, the AC50 is 11.2 µM (active). Take `Cc1ccc([N+](=O)[O-])cc1NC(=S)NC(=O)CC(C)(C)C`: the AC50 was 2 µM (active). Same read-out and setting: to `Cc1oc(=O)c(NC(=O)c2ccccc2)cc1C(=O)c1ccccc1` belongs 12.6 µM (active).

The values above are taken from PubChem BioAssay AID1851 (National Center for Advancing Translational Sciences (NCATS), 2009).
